HT1080 IDH1KD tx – toxicity to HT-1080 IDH1 knockdown cells (counter line); HT-1080 IDH1 knockdown viability, ATP luminescence, 48 h; Potency, µM (doses to about 46.1 µM), for the others: at the top dose activity, negative = toxicity, hits mostly cytotoxic; 360,000 tested, 2% active; AID 686971;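 also: potency is read from the fitted curve at half-maximal effect; 0% = DMSO wells and -100% = cell-free medium wells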
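After a 2 h attachment period, IDH1KD HT-1080 cells took pin-transferred compound for 48 h at 37 °C; ATP-based luminescence after 10 min room-temperature reagent incubation reported viability.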
TDP1 cell noCPT – qHTS for Inhibitors of human tyrosyl-DNA phosphodiesterase 1 (TDP1): qHTS in cells in absence of CPT | DT40 Tdp1-/- hTDP1 cells, no CPT, ATP luminescence, 48 h | 420,000 tested, 15% active | Potency, µM (top dose mostly 46.2 µM), for inactives: at the highest dose activity change, negative = growth inhibition, hits mostly inhibitors | AID 686978, 2013; also: potency is read from the fitted curve at half-maximal effect; nearly all actives have a fitted effect of over 55% in size
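Luminescent ATP content (CellTiter-Glo) served as the growth readout. Knockout chicken DT40 cells expressing human TDP1 were exposed to compounds without camptothecin for a minimum 48 hr at 37 °C.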
HT1080NT lethal – kills 2HG-producing HT-1080-NT fibrosarcoma cells; Potency, µM (highest dose often 46.1 µM), inactives show top-dose activity, negative = less viability, most hits filed as cytotoxic; HT-1080-NT fibrosarcoma viability, CellTiter-Glo ATP luminescence, 48 h; AID 686970; 360,000 tested, 1.6% active;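 also: NT is the 2HG producing partner of a matched IDH1 knockdown line; potency is read from the fitted curve at half-maximal effect; 0% = DMSO-treated cells and -100% = media-only wells without cells; nearly all actives have a fitted effect of over 55% in size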
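A 48-hour cytotoxicity screen used HT-1080-NT cells plated 2 hours before compound delivery. ATP-based CellTiter-Glo luminescence measured viability, normalized to DMSO and no-cell controls.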
DT40 TDP1 CPT – growth inhibition of DT40 Tdp1-/-;hTDP1 cells with camptothecin (screen for TDP1 inhibitors); AID 686979; Potency, µM (series often up to 46.2 µM), inactives show at the highest dose activity change, negative = growth inhibition, hits mostly inhibitors; chicken DT40 Tdp1-/-;hTDP1 cells + 20 nM CPT, ATP luminescence, 48 h; 420,000 tested, 12% active; also: potency is read from the fitted curve at half-maximal effect; nearly all actives have a fitted effect of over 55% in size
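Chicken DT40 Tdp1-/- cells complemented with human TDP1, 400 cells/well, exposed to compounds plus 20 nM camptothecin for at least 48 h at 37 C; viability read as ATP content by CellTiter-Glo luminescence.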
IL-1B inflam inh – inhibitors of inflammasome signaling (IL-1 beta secretion) | activity change, % at 57.5 µM | 360,000 tested, 4.7% active | THP-1 LPS/ATP IL-1B secretion, AlphaLISA, 16 h; hits give low values; in the data active = activity change below about -50%; inconclusive = mostly about -30% to -49%
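THP-1 cells pretreated 1 hr with compounds (up to 57.5 uM final), then stimulated with LPS (250 ng/mL final) plus ATP (1.25 mM final); secreted IL-1B measured by AlphaLISA after 16 hr, decreased signal indicating inhibition.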
ELG1 DNA repair – blocks ELG1-dependent DNA repair in HEK293T cells; 330,000 tested, 2.3% active; Potency, µM (doses to about 46.1 µM), inactives show at the highest dose activity change, negative = inhibition, hits mostly inhibitors; HEK293T ELG1-luciferase reporter, luminescence, 16 h; DNA damage induced by 5-fluorouridine; AID 504467; also: potency is read from the fitted curve at half-maximal effect; nearly all actives have a fitted effect of over 55% in size
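HEK293T cells expressing luciferase-tagged ELG1 (2,000/well) received 5-Fluorouridine plus compound or DMSO for 16 hr at 37 °C. Luciferase was read by ONE-Glo luminescence after 30 min at room temperature.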
Starred values were filed as active, the others as inactive; u = inconclusive; x = no result shown; [ ] = another dose, or the depositor's remark. The list is not random: actives were taken first. Their share in the collection is about 19%. Unless noted, calls follow the shape of the dose curve; as a rule, active = well fitted curve in the direction sought with a large enough effect; inconclusive = small, poorly fitted or top-dose-only effect, or another doubt; inactive = no such curve, though single readings can be large; an effect the other way counts as inactive or inconclusive. Unless noted, % is scaled to controls: 0 for no effect and ±100 for the full control effect.

SMILES	HT1080 IDH1KD tx	TDP1 cell noCPT	HT1080NT lethal	DT40 TDP1 CPT	IL-1B inflam inh	ELG1 DNA repair
Cn1cccc1C(=O)N1CCC2(CC1)CCN(C(c1ccccc1)c1ccccc1)CC2	x	15µM*	x	u	x	x
CC(C)NC(=O)N1CCC2(CC1)CCN(S(C)(=O)=O)CC2	x	-1%	x	12%	x	x
CN1c2ccccc2C(C)(C)C12CCCC(=O)N2 (stereo unspecified)	3%	u	-6%	29µM*	18	8%
COc1ccccc1CC1(C)C(=O)Nc2c(Cl)cccc21 (stereo unspecified)	0%	u	0%	u	17	x
O=C(Nc1cccc(NC(=O)c2nccc3ccccc23)c1)c1ccco1	0%	10µM*	1%	u	3	-12%
CC(C)(C)C1CCc2c(sc3nc(-c4cc5cc(Br)ccc5oc4=O)[nH]c(=O)c23)C1 (stereo unspecified)	x	5%	x	-17%	x	x
Cc1cccc2sc(N(CCCN(C)C)C(=O)c3ccc(C(=O)c4ccccc4)cc3)nc12	u	u	u	u	-8	-10%
Cc1ccc(C(=O)N2CCN(c3ccc(NC(=S)NC(=O)c4cccs4)cc3)CC2)cc1	-4%	21µM*	-14%	u	-55*	u
CCCCCn1c(CCNC(=O)c2cccs2)nc2ccccc21	3%[9.24 µM]	u	u	u	-77*	u
COc1ccc(-c2ccc3oc(-c4ccc(OC)cc4)c(C#CCO)c3c2)cc1	16µM*	u	21µM*	23µM*	u	x
O=S(=O)(c1cccs1)N1CCN(c2ccnc3cc(Cl)ccc23)CC1	u	23µM*	u	13µM*	x	u
CCCCN(CCCC)S(=O)(=O)c1ccc(NC(=O)c2cccs2)cc1	u	21µM*	u	26µM*	-85*	23µM*
Cc1cc(N2CCN(S(=O)(=O)c3ccccc3)CC2)c2ccccc2n1	u	18µM*	u	16µM*	-15	u
O=C(CSc1ncccn1)NCC1CCCO1 (stereo unspecified)	26%	1%	18%	-2%	11	x
CN(C)/C=C/C(=O)c1cccc(Cl)c1	2%	-25%	0%	-18%	u	u
CN(C)/C=N/c1nc2c(ncn2C2CC(O)C(CO)O2)c(=O)[nH]1 (stereo unspecified)	x	-1%	x	-14%	x	x
CN(C)CCNc1nc(-c2ccccc2CO)c2sccc2n1	1%	-3%	-2%	-27%	-18	x
COc1ccc(Cl)cc1-c1cc(C(=O)NC2CCCCC2)[nH]n1	u	u	u	u	-12	x
CCc1ccc2occ(CC(=O)Nc3nnc(SC)s3)c2c1	x	2%	x	-18%	x	x
CCCCCC(=O)N(O)C1CC(=O)N(c2ccccc2)C1=O (stereo unspecified)	-24%	4.6µM*	-18%	3.3µM*	-26	u
CCc1cc2c(NCc3ccccc3)nc(C)nc2s1	-29%	8.2µM*	-19%	16µM*	-5	-10%
COC(=O)c1ccccc1NC(=O)Cn1cnc2c(cnn2-c2ccccc2)c1=O	4%	-15%	18%	7%	17	-4%
O=C(Nc1ccc(N2CCOCC2)cc1)c1ccc(Cl)c(S(=O)(=O)N2CCCC2)c1	u	21µM*	-8%	u	35	u
CCOc1cc(NC(=O)CCl)c(OCC)cc1NC(=O)CCl	u	1.2µM*	u	2.9µM*	-81*	u
CC(=O)N1C[C@H]2CON(C)[C@H]2C[C@H]1c1cccc(-c2cc(Cl)cc(Cl)c2)c1	-7%	23µM*	-12%	u	-23	x
SMILES	HT1080 IDH1KD tx	TDP1 cell noCPT	HT1080NT lethal	DT40 TDP1 CPT	IL-1B inflam inh	ELG1 DNA repair
O=S(=O)(NCc1ccccc1)[C@@H]1CC2C=CC1C2 (stereo partly specified)	3%	u	2%	-22%	35	11%
CCOc1ccc(/C=N/NC(=O)c2[nH]c3ccc(C)cc3c2C)cc1	-12%	-27%	-7%	-10%	-24	-7%
CCN(CC)C(=O)C1=C(C)N(CCC2=CCCCC2)C(=O)C(CC(=O)NCc2ccco2)C1 (stereo unspecified)	0%	u	0%	u	-11	x
COc1ccc(/C=C/C(=O)NCCN2CCOCC2)cc1OC	-7%	21µM*	1%	u	-4	14%
CCOc1cc2nc(-c3ccc(OC)c(OC)c3)nc(NCCCN3CCOCC3)c2cc1OC	u	21µM*	u	u	-60*	u
CN(C)S(=O)(=O)c1ccc2c(c1)N(CC(=O)NCc1ccc(F)cc1)C(=O)CS2	x	-23%	x	-27%	x	x
Cc1ccc([C@@H]2[C@@H]3C(=O)N(c4ccccc4)C(=O)[C@@H]3[C@]3(C)C(=O)N(Cc4ccc(-c5ccccc5)cc4)CC(=O)N23)o1	-10%	u	-6%	18µM*	7	7%
CN(C)C(=O)c1ccc(NC(=O)CSc2nnc(-c3cccs3)n2N)cc1	0%	-4%	-3%	0%	2	15%
O=C(NC(=S)N1CCOCC1)c1cn(-c2ccccc2)nc1-c1ccccc1	-5%	u	-20%	u	-3	18µM*
C[C@@H]1CN([C@@H](C)CO)C(=O)Cc2cc(NS(=O)(=O)c3cn(C)cn3)ccc2O[C@@H]1CN(C)C(=O)Nc1ccccc1	13%	-19%	11%	1%	6	17%
CCC(C)c1ccccc1N1CC(C(=O)NCCC2=CCCCC2)CC1=O (stereo unspecified)	1%	16µM*	-2%	18µM*	-3	-17%
COCC(=O)N1CCC2CC1c1c(-c3ccc(C(F)(F)F)cc3)cccc12 (stereo unspecified)	0%	u	-4%	23µM*	4	x
Cc1cc2c(cc1S(=O)(=O)N1CCc3ccccc31)NC(=O)CO2	u	u	-16%	-17%	-79*	-16%
Cc1oc2ncn(C)c(=O)c2c1C(=O)N1CCN(c2ccc(Cl)cc2)CC1	x	3%	x	5%	x	x
O=C(C[n+]1ccc2ccccc2c1)c1ccc(O)c(O)c1	x	-24%	x	-4%	x	x
COc1ccccc1-c1ccc(/C=C2\C=CC(=O)O2)o1	u	u	-27%	21µM*	x	u
COc1ccc(/C=C2\Sc3ccc(C(=O)NCc4cccnc4)cc3N(C)C2=O)cc1OC	23µM*	16µM*	23µM*	21µM*	-80*	18µM*
